Assay [1] can be described thus: E. coli DRC41 culture turbidity changes, primary screen, E. coli filamentation inducer project, strain DRC41, OD650, 48 h (AID 1152).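 Also: E. coli MC1000 strain DRC41 lacking acrAB efflux pump and sulA.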 Conditions: E. coli DRC41 (acrAB sulA), higher = more signal, called active from +8 up or from −8 down.
A short description of assay [2]: small-molecule binders of probe aLefty1, primary screen, biochemical, small-molecule microarray, 635/667 nm fluorescence (AID 1153).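 Also: score merges spot fluorescence with signal-to-noise ratio from the scanned slide images.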 Particulars: higher = more signal.
The nature of assay [3]: PSAC antagonists in infected red cells, primary screen, cell-based, P. falciparum Indochina, OD700, 1 h (AID 1154). Conditions: P. falciparum Indochina infected RBC osmotic lysis, higher = more signal, called active from +8 up or from −8 down.
Assay [4] is described as follows: PSAC antagonists in infected red cells, primary screen, cell-based, P. falciparum Indochina, OD700, 2 h (AID 1155).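 Also: lysis reports solute entry through the parasite surface anion channel PSAC; channel blockers reduce lysis of infected cells.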 Conditions: P. falciparum Indochina infected erythrocytes, osmotic lysis OD700; higher = more signal, called active from +8 up or from −8 down.
Assay [5] in a line: osmotic lysis modulators in infected erythrocytes, primary screen, PSAC antagonist project, cell-based, P. falciparum Indochina, OD700, 3 h (AID 1156). Particulars: higher = more signal, called active from +8 up or from −8 down.
Assay [6] in a line: PSAC antagonists in infected red cells, primary screen, cell-based, P. falciparum Indochina, OD700, 18 h (AID 1157). Particulars: P. falciparum Indochina infected erythrocytes, osmotic lysis OD700, 18 h; higher = more signal, called active from +8 up or from −8 down.
A short description of assay [7]: modulators of S6 phosphorylation in cells, primary screen, cell-based, A549, cytoblot, luminescence, serum-stimulated (AID 1158).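 Also: serum-stimulated A549 lung adenocarcinoma cells; signal is phosphorylated S6 detected by cytoblot immunostaining with HRP secondary.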 Conditions: A549 phospho-S6 cytoblot, 5 h, higher = more signal.
The target in assay [8] is NADPH oxidase 2 (Homo sapiens) (UniProt P04839). Kind of assay: NOX2-dependent H2O2 signal modulators, primary screen, NOX inhibitor project, cell-based, HEK293-NOX2, PMA-stimulated, Amplex Red fluorescence (AID 1159). Also: test concentration not given here. Particulars: 45 min, higher = more signal, called active from +8 up or from −8 down.
The target of assay [9] is NADPH oxidase 4 (Homo sapiens) (UniProt Q9NPH5). Kind of assay: NOX4-dependent H2O2 signal modulators, primary screen, NOX inhibitor project, cell-based, HEK293-NOX4, tetracycline-induced, Amplex Red fluorescence (AID 1160). Particulars: 45 min, higher = more signal, called active from +8 up or from −8 down.
In assay [10] the target is NADPH oxidase 5 (Homo sapiens) (UniProt Q96PH1). Kind of assay: NOX5-dependent H2O2 signal modulators, primary screen, NOX inhibitor project, cell-based, HEK293-NOX5, Amplex Red fluorescence (AID 1161). Particulars: HEK293-NOX5, ionomycin, 45 min, higher = more signal.
Assay [11] is described as follows: A549 cell viability effects, profiling panel, calcein-AM fluorescence, 48 h, basal (AID 1162). Also: test concentration not given here. Particulars: higher = more signal.
The nature of assay [12]: adipocyte viability effects, profiling panel, cell-based, 3T3-L1 adipocytes, calcein-AM fluorescence, 48 h, basal (AID 1163). Also: test concentration not given here. Conditions: 3T3-L1 adipocytes viability, higher = more signal.
Assay [13] is described as follows: HepG2 cell viability effects, profiling panel, calcein-AM fluorescence, 48 h, basal (AID 1164). Also: test concentration not given here. Particulars: higher = more signal.
Assay [14] in a line: MM1S cell viability effects, profiling panel, calcein-AM fluorescence, 48 h, basal (AID 1165).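 Also: viability of MM1S multiple myeloma cells under basal unstimulated conditions; test concentration not given here.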 Conditions: higher = more signal.
The nature of assay [15]: basal RPMI8226 viability, no added stimulus, profiling panel, cell-based, calcein-AM fluorescence, 48 h, PK04 Diversity Set (AID 1166).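 Also: cells grown under basal conditions without added stimulus; test concentration not given here.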 Conditions: RPMI8226 myeloma viability, higher = more signal.
Assay [16] can be described thus: basal HepG2 mitochondrial membrane potential changes, profiling panel, cell-based, JC-1 fluorescence, 24 h, 100 nL compound (AID 1167). Also: test concentration not given here. Particulars: higher = more signal.
The nature of assay [17]: basal 3T3-L1 adipocyte mitochondrial potential changes, profiling panel, cell-based, JC-1 fluorescence, 3T3-L1 adipocytes, 24 h, 100 nL compound (AID 1168). Also: test concentration not given here. Conditions: JC-1 mitochondrial fluorescence, higher = more signal, called active from +8 up or from −8 down.
The nature of assay [18]: basal RPMI8226 mitochondrial membrane potential changes, profiling panel, cell-based, JC-1 fluorescence, 24 h, 100 nL compound (AID 1169). Also: test concentration not given here. Particulars: RPMI8226 myeloma, JC-1 mitochondrial potential fluorescence, higher = more signal.
The nature of assay [19]: basal MM1S mitochondrial membrane potential changes, profiling panel, cell-based, JC-1 fluorescence, 24 h, 100 nL compound (AID 1170). Also: test concentration not given here. Conditions: higher = more signal.
Assay [20] is described as follows: A549 lung cancer cell viability effects, profiling panel, resazurin fluorescence, 24 h, PK04 Diversity Set (AID 1171). Also: test concentration not given here. Particulars: higher = more signal, called active from +8 up or from −8 down.

SMILES strings stand for the structures. The source made the active and inactive calls.

Chain of NADPH oxidase 4 (Homo sapiens) (Q9NPH5 whole entry, looked up): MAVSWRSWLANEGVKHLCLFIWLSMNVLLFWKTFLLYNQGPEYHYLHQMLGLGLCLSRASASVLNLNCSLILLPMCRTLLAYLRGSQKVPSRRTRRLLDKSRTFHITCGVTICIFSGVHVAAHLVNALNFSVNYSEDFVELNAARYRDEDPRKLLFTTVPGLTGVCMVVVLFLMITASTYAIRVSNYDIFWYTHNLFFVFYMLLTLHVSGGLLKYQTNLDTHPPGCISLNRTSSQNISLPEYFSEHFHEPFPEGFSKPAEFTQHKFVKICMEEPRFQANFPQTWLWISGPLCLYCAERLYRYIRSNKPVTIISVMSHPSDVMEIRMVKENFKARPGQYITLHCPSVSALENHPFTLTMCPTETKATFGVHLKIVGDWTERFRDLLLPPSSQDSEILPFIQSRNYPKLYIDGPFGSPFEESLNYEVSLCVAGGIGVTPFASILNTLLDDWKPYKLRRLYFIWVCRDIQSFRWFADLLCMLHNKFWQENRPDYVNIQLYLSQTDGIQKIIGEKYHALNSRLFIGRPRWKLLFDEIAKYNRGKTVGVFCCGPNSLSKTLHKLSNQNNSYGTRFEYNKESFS
Chain of NADPH oxidase 2 (Homo sapiens) (P04839 whole entry, looked up): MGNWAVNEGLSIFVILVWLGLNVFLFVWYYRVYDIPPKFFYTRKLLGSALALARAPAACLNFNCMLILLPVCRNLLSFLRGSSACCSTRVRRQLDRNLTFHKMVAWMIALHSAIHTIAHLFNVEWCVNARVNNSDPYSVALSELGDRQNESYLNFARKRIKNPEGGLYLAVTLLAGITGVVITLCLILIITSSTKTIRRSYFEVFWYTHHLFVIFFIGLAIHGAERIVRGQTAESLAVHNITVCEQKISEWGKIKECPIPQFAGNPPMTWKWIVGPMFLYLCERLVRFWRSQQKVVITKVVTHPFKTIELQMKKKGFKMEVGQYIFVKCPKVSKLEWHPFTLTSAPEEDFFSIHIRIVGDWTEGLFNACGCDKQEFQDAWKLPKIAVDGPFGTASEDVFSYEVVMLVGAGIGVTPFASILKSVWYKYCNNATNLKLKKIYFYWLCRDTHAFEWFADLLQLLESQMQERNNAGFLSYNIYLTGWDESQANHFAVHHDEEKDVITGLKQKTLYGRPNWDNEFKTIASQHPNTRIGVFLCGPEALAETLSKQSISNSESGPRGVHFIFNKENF
Chain of NADPH oxidase 5 (Homo sapiens) (Q96PH1 whole entry, looked up): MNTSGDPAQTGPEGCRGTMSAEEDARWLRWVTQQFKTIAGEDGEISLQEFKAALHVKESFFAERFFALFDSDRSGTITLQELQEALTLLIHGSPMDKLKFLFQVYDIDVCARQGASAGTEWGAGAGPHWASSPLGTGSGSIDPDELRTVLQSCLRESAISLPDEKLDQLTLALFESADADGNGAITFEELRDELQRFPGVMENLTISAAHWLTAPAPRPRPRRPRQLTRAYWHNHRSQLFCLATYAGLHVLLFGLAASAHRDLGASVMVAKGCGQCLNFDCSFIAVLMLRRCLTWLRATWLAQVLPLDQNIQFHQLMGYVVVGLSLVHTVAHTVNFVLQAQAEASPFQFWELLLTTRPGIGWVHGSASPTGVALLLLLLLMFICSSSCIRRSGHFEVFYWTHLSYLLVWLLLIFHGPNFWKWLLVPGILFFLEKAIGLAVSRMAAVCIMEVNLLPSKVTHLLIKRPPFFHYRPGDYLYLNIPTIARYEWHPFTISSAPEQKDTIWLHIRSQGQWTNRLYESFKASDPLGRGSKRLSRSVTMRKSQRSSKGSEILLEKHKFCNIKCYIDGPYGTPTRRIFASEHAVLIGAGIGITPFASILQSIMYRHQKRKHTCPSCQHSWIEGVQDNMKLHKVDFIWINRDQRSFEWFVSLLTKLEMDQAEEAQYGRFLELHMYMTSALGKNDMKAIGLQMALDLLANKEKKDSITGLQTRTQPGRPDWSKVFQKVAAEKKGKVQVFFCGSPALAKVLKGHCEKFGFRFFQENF

Take `CN1C(=O)[C@@H]2[C@@H](CC(COc3ccccc3)=C3[C@@H](CCc4ccccc4)OB(O)C[C@@H]32)C1=O`: the z-score in assay [1] was -0.759 (inactive); in assay [3], 4.5 (inactive); in assay [4], 0.626 (inactive); in [5], -0.488 (inactive); in [6] it was 0.133 (inactive); in assay [7] it was -0.202. For the same molecule, the z-score is 0.693 (inactive) in [8]; 0.41 (inactive) in assay [9]; 0.82 in assay [10]; 0.231 in assay [11]; -0.477 in [12]; -1.14 in [13]. Besides, the z-score was -2.31 in assay [14]; -0.802 in [15]; -1.62 in assay [16]; -0.0562 (inactive) in assay [17]; 0.122 in [18]; -0.904 in assay [19]. In addition, the z-score in [20] is -0.453 (inactive). The composite z-score in [2] was -0.191.

Regarding `CCCCCCc1nc(Cc2cc(OC)c(OC)c(OC)c2)cc2c1[Si](C(C)C)(C(C)C)O[C@H]2c1ccccc1`, the z-score was -1.42 (inactive) in assay [1]; 0.612 (inactive) in assay [3]; 0.482 (inactive) in [4]; 0.491 (inactive) in assay [5]; -0.23 (inactive) in assay [6]; -0.147 in assay [7]. In addition, the z-score in [8] was -0.472 (inactive); in [9], -0.137 (inactive); in assay [10], -1.73; in [11], -0.106; in assay [12], -0.267; in [13], -0.492. In addition, the z-score is -1.09 in assay [14]; -3.49 in assay [15]; 1.03 in [16]; -0.462 (inactive) in assay [17]; -0.566 in assay [18]; -0.116 in assay [19]. In assay [20], the z-score was 2.45 (inactive). This molecule also had a composite z-score in assay [2] of 0.092.

As to `COc1ccc(C(O)C2C=CC3C(=O)N(c4ccccc4)C(=O)C3N2Nc2ccc(C#N)cc2)cc1OCc1ccccc1` (stereo not given), the z-score is -1.37 (inactive) in assay [1]; 9.41 (active) in assay [3]; 2.2 (inactive) in assay [4]; 0.918 (inactive) in assay [5]; 1.27 (inactive) in assay [6]; -0.98 in assay [7]. Also, the z-score in assay [8] was -1.69 (inactive); in [9] it was -2.41 (inactive); in [10] it was -2.45; in assay [11], 0.233; in assay [12], -0.735; in assay [13], 0.753. Also, the z-score in assay [14] was 0.333; in assay [15], -0.692; in assay [16], -0.974; in assay [17], -1.14 (inactive); in [18], -0.137; in assay [19], -0.222. In addition, the z-score in [20] is 0.141 (inactive). The composite z-score in assay [2] was found to be 0.482.

Turning to `CCCC#C[Si](O[C@H](CC)c1cn(Cc2ccccc2)nn1)(C(C)C)C(C)C`, the z-score was 0.991 (inactive) in [1]; 0.708 (inactive) in assay [3]; 0.3 (inactive) in [4]; -0.929 (inactive) in [5]; 0.358 (inactive) in assay [6]; 0.113 in assay [7]. For the same molecule, the z-score in assay [8] is 0.442 (inactive); in assay [9] it was -0.11 (inactive); in assay [10], 0.521; in assay [11], -0.164; in assay [12], -0.782; in assay [13], 0.709. The z-score is -0.588 in assay [14]; -0.439 in [15]; 0.0193 in assay [16]; -0.497 (inactive) in [17]; 0.973 in assay [18]; -1.16 in [19]. Also, in [20], the z-score was -0.406 (inactive). Moreover, the composite z-score in assay [2] was 0.687.

On to `N#Cc1ccc(NN2C(C(O)C3CC=CCC3)C=CC3C(=O)N(c4ccccc4)C(=O)C32)cc1` (stereo not given), for which the z-score was -0.411 (inactive) in [1]; 16.9 (active) in assay [3]; 3.34 (inactive) in assay [4]; 0.889 (inactive) in [5]; 1.14 (inactive) in assay [6]; -0.723 in assay [7]. The z-score is -1.21 (inactive) in assay [8]; -2.27 (inactive) in assay [9]; -2.39 in assay [10]; -0.726 in assay [11]; -0.613 in assay [12]; 0.921 in assay [13]. Besides, the z-score was -0.318 in assay [14]; -0.265 in [15]; -0.795 in assay [16]; -1.14 (inactive) in assay [17]; 0.418 in assay [18]; -0.508 in assay [19]. In addition, in [20], the z-score is -0.997 (inactive). Besides, in assay [2], the composite z-score was found to be 0.364.

With `CC(C)NC(=O)[C@@]1(C)c2ccccc2C(=O)N(Cc2ccccc2)[C@H]1c1ccc(CO)cc1`, the z-score in assay [1] was 1.31 (inactive); in assay [3], 4.68 (inactive); in [4], -0.883 (inactive); in assay [5], -0.171 (inactive); in [6], -0.851 (inactive); in assay [7], 1.64. Besides, the z-score in assay [8] was -1.34 (inactive); in [9], 0.485 (inactive); in assay [10], 0.872; in assay [11] it was 0.389; in [12], 0.714; in assay [13], 1.41. Besides, the z-score in assay [14] was 0.579; in assay [15], 0.38; in [16] it was 2.88; in [17], 1.49 (inactive); in [18], -0.197; in assay [19], 1.02. In assay [20], the z-score is -0.268 (inactive). The composite z-score in assay [2] is -0.0796.

Take `COCCCNC(=O)[C@@]1(Sc2ccc(C)cc2)CC(=O)N(Cc2ccccc2C(F)(F)F)[C@@H]1c1ccc(CO)cc1I`: the z-score in assay [1] was 0.0516 (inactive); in assay [3], 2.06 (inactive); in assay [4], 0.786 (inactive); in assay [5] it was 0.385 (inactive); in assay [6], 0.377 (inactive); in assay [7], -0.248. Besides, the z-score is 0.843 (inactive) in [8]; -1.01 (inactive) in assay [9]; 2.49 in assay [10]; -0.172 in assay [11]; 0.224 in [12]; 0.245 in assay [13]. Moreover, the z-score was -3.18 in assay [14]; -2.36 in [15]; -0.33 in [16]; -0.101 (inactive) in assay [17]; -0.339 in assay [18]; -1.33 in [19]. For the same molecule, the z-score in assay [20] is -0.731 (inactive). The composite z-score in [2] worked out at 0.112.

As for `CC(C)N1C(=O)c2ccccc2[C@@H](C(=O)NCC(F)(F)F)[C@@H]1c1ccc(CO)cc1`, the z-score in [1] was -0.234 (inactive); in assay [3] it was 2.15 (inactive); in assay [4], 0.336 (inactive); in assay [5], 0.181 (inactive); in assay [6] it was -0.0376 (inactive); in assay [7] it was -0.165. Also, the z-score in assay [8] is 0.74 (inactive); in assay [9] it was 0.912 (inactive); in [10], -1.21; in assay [11] it was 0.346; in assay [12] it was -1.81; in assay [13] it was 0.569. Also, the z-score was 0.238 in [14]; 0.371 in [15]; -0.0214 in [16]; -0.516 (inactive) in assay [17]; -0.00189 in [18]; 0.0428 in assay [19]. For the same molecule, the z-score in assay [20] is -0.0442 (inactive). The composite z-score in assay [2] is 0.0376.

These data come from PubChem BioAssay.
